# Assay outcomes (PubChem BioAssay)
# TGFb SMAD3 inh – TGF-b pathway inhibition. HepG2 CAGA-GFP TGF-b/SMAD3 reporter, GFP fluorescence, 18 h; TGF-beta stimulated, 500 pg/mL final. Potency, µM (highest dose often 46.1 µM), for inactives: top-dose activity, negative = inhibition, hits mostly inhibitors. hit rate 1.2% among 410,000. AID 588855; further: on the % scale 0 is the no-effect control and ±100 the full control effect; nearly all actives have a fitted effect of over 65% in size
#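 Inhibition of TGF-beta-driven CAGA-GFP reporter expression in HEPG2 cells is measured by cellular GFP fluorescence after 18 h stimulation with 500 pg/mL recombinant TGF-beta in 1% FBS medium at 37 degrees C.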
# TDP1 cell CPT – growth inhibition of DT40 Tdp1-/-;hTDP1 cells with camptothecin (screen for TDP1 inhibitors); hit rate 12% among 420,000; Potency, µM (series often up to 46.2 µM), for the others: at the highest dose activity change, negative = growth inhibition, actives largely listed as inhibitors; chicken DT40 Tdp1-/-;hTDP1 cells + 20 nM CPT, ATP luminescence, 48 h; AID 686979; further: on the % scale 0 is the no-effect control and ±100 the full control effect; nearly all actives have a fitted effect of over 55% in size
#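 Chicken DT40 Tdp1-/- cells complemented with human TDP1, 400 cells/well, exposed to compounds plus 20 nM camptothecin for at least 48 h at 37 C; viability read as ATP content by CellTiter-Glo luminescence.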
# DT40 TDP1 no CPT – qHTS for Inhibitors of human tyrosyl-DNA phosphodiesterase 1 (TDP1): qHTS in cells in absence of CPT; hit rate 15% among 420,000; Potency, µM (top dose mostly 46.2 µM), for the others: at the top dose activity change, negative = growth inhibition, hits mostly inhibitors; DT40 Tdp1-/- hTDP1 cells, no CPT, ATP luminescence, 48 h; further: on the % scale 0 is the no-effect control and ±100 the full control effect; nearly all actives have a fitted effect of over 55% in size
#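 DT40 Tdp1-/-;hTDP1 cells, no CPT (DMSO vehicle only), 400 cells/well; compounds pin-transferred; ≥48 hr, 37 °C; CellTiter-Glo 30 min RT dark, luminescence read.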
# HepG2 viability – HepG2 cytotoxicity, counter-screen for TGF-b inhibitors | hit rate 0.76% among 410,000 | Potency, µM (doses to about 46.1 µM), for inactives: at the top dose activity change, negative = cytotoxicity, usual class: cytotoxic | HepG2 CAGA-GFP viability, ATP luminescence, 18 h
#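 CellTiter-Glo luminescence gave cytotoxicity after 18 hours at 37 degrees C. The cells were HepG2 CAGA-GFP in 1% FBS DMEM, stimulated with 500 pg/mL TGF-beta after compound addition. %Activity was normalised to no-cell wells (complete cell-killing) and DMSO (no toxicity), and curves were fitted and classified.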
# S2 tox – cell viability loss in ATXN counter-screen | S2 cells (HEK-293 line with an ATXN2-luciferase reporter) viability, CellTiter-Fluor protease fluorescence, 24 h | Potency, µM (top dose mostly 56.7 µM), hits mostly cytotoxic | hit rate 0.49% among 400,000 | AID 651635; further: nearly all actives have a fitted effect of over 40% in size
# ATXN2 expr inh – ATXN2 expression inhibition; hit rate 0.72% among 360,000; Potency, µM (titrated, usually from 57 µM), inactives show top-dose activity change, negative = inhibition, most hits filed as inhibitors; HEK-293 ATXN2-luciferase reporter, luminescence, 24 h; AID 1745845; further: on the % scale 0 is the no-effect control and ±100 the full control effect; nearly all actives have a fitted effect of over 55% in size
#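 qHTS (up to 57 uM final) was run with 24 h compound exposure of reporter cells at 37 °C. Each well was multiplexed: SteadyGlo luminescence measured ATXN2-luciferase expression after a fluorogenic Gly-Phe-AFC viability readout (25 uM final).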
# * marks the source's active call; other numbers are inactive results; i = inactive; u = inconclusive; x = no result shown; ! = not active in a repeat; [ ] = remark or other dose. A selection: hits, their analogues and other compounds. The true share with any hit is near 17%. The call rests on the fitted dose curve; in most records, active means well fitted curve in the direction sought with a large enough effect; inconclusive means small, poorly fitted or top-dose-only effect, or another doubt; inactive means no such curve, though single readings can be large; an effect the other way counts as inactive or inconclusive. Potency means the concentration at half of the fitted maximal effect.
SMILES,TGFb SMAD3 inh,TDP1 cell CPT,DT40 TDP1 no CPT,HepG2 viability,S2 tox,ATXN2 expr inh
Cc1ccc(C2CN=NC23CCc2ccccc2C3=O)cc1 (centres undefined),-7%,26µM*,26µM*,-22%,i,51%
COc1ccccc1-c1csc(C(O)c2ccccc2)n1 (centres undefined),17%,23µM*,u,-36%,i,7%
CCSc1ccc(/C(N)=N/OC(=O)c2cccs2)cn1,-4%,u,7%,5%,i,58%
COc1ccc(CC(N)c2csc(NC(=O)Nc3cccc(C(F)(F)F)c3)n2)cc1 (centres undefined),u,u,u,-114%,u,u
COc1cccc(CN2CCC(C(=O)NC(C)c3cccc4ccccc34)CC2)c1 (centres undefined),0%,23µM*,16µM*,-31%,i,-8%
CN(C)CCN(Cc1ccco1)C(=O)c1cc2c(s1)-c1ccccc1OC2,u,16µM*,16µM*,13µM*,x,x
CC(C)c1cnc2c(c1SCC(=O)c1ccccc1)c(=O)n(C)c(=O)n2C,-8%,u,13µM*,-24%,x,x
CN(C)CCN(Cc1cccs1)c1ccccn1,8%,u,24µM*!,3%,i,-6%
Cc1c(-c2ccccc2)[n+](=O)c2c(n1[O-])CCCC2,0%,14%,-3%,-53%,i,1%
COc1ccc(C(=O)N/N=C/c2c(CO)cnc(C)c2O)cc1,-9%,5.8µM*,23µM*,-19%,u,x
CC(C)Cn1c(O)c(N=NC(=O)c2cccc(S(=O)(=O)N3CCCCC3)c2)c2ccccc21,u,16µM*,13µM*,1%,i,-14%
CC1CCN(c2cc(N3CCOCC3)c([N+](=O)[O-])cc2F)CC1,1%,-11%,u,-20%,u,-13%
Cc1ccc(OCC(=O)Nc2cc(S(=O)(=O)N3CCOCC3)ccc2Cl)c([N+](=O)[O-])n1,2%,-6%,-5%,9%,i,3%
Cc1ccc2cc(CN(CC3CCCO3)C(=S)NCc3ccco3)c(=O)[nH]c2c1C (centres undefined),-4%,u,13µM*,-11%,i,95%
CCN(CC)CCNC(=O)COc1ccc(OC)cc1,2%,18%,11%,-1%,i,5%
COc1ccccc1N1CCN(C(=O)Cn2cnc3c2c(=O)n(C)c(=O)n3C)CC1,-12%,u,-25%,11%,i,21%
CC(=O)Oc1ccccc1-c1nc(C)nc(N(C)C(C)=O)n1,-7%,-11%,-16%,4%,i,20%
COc1cc(=O)n2c(c1C(=O)NC(C)c1ccco1)CCN(C(=O)c1cccc(C)c1C)CC2 (centres undefined),x,0.16µM*,-15%,x,i,x
COc1ccc(S(=O)(=O)n2ccc(C(C)Oc3ccc(-c4ccccc4)c(F)c3)n2)cc1 (centres undefined),-7%,26µM*,18µM*,-20%,i,-13%
S=C(NCCc1ccccc1)NC1CCC(NC(=S)NCCc2ccccc2)CC1 (centres undefined),1%,3%,12%,-7%,i,3%[11.3 µM]
CCOC(=O)C1(CCOC)CCN(Cc2ccc3nonc3c2)CC1,0%,-21%,-17%,-6%,i,-9%
CC(C)=CCc1cc([C@@H]2COc3c(ccc4c3C=CC(C)(C)O4)C2)c(O)cc1O,14µM*,18µM*,u,16µM*,x,u
CCN(c1ccccc1)S(=O)(=O)c1ccc(Cl)c(NC(=O)CSc2n[nH]c(N)n2)c1,-34%,-11%,u,-3%,i,6%
CC(C)C(C)(C#N)NC(=O)CSc1nc2scc(-c3ccc(F)cc3)c2c(=O)n1Cc1ccccc1 (centres undefined),5%,u,u,-23%,u,-21%
CCCCCCc1ccc(N2C[C@H](C)[C@@H](CC(=O)NCc3ccccc3)C2=O)cc1,u,u,u,11%,i,6%
SMILES,TGFb SMAD3 inh,TDP1 cell CPT,DT40 TDP1 no CPT,HepG2 viability,S2 tox,ATXN2 expr inh
Cc1ccc(CNC(=O)c2ccc3c(c2)CCN3S(=O)(=O)c2ccc(Br)cc2)cc1,u,-18%,-24%,0%,i,9%
CCCN1C(=O)c2ccccc2NC1c1ccc(OC)cc1OC (centres undefined),-25%,0%,-10%,-20%,i,5%
Cc1ccccc1Nc1nnc(SCC(=O)NC(=O)NCc2ccco2)s1,-7%,u,-24%,-9%,u,-20%
O=C(NCCc1csc(-c2ccc(C(F)(F)F)cc2)n1)C(=O)Nc1cc(F)ccc1F,-6%,-1%,-12%,2%,x,x
Cc1ccc(CN(Cc2ccco2)C(=O)COc2cc(C)c(Cl)c(C)c2)cc1,u,21µM*,13µM*,-52%,i,-30%
CCOc1ccccc1Nc1nnc(-c2cc3cc(Cl)ccc3oc2=O)s1,0%,2.3µM*,2.3µM*,10%,i,6%
C=CCN1C(c2ccc(Br)cc2)=CS/C1=C(/C#N)c1nnc(N2CCOCC2)n1-c1ccccc1,-25%,7.3µM*,8.2µM*,-2%,i,x
CCc1nnc(NC(=O)CSc2ncnc3c2oc2ccccc23)s1,-4%,-19%,-5%,0%,i,-3%
O=C(O)CCSCC(=O)c1ccc2c(c1)OCCO2,-14%,-21%,-20%,-15%,i,-26%
O=c1cc(-c2ccc(O)cc2O)oc2ccccc12,x,-5%,-16%,x,x,x
CCOC(=O)C1(C)CCN1C(=O)c1ccc(SC(F)(F)F)cc1 (centres undefined),0%,18µM*,u,-34%,i,7%
O=C(Nc1ccc2ccccc2c1)N1CCCN(CCOc2ccccc2)CC1,-28%,4.6µM*,4.1µM*,-4%,i,x
Cc1ccc2[nH]cc(C(c3ccccc3)c3ccc(Cl)s3)c2c1 (centres undefined),u,u,15µM*,11µM*,u,u
